Source: PubChem BioAssay (NCATS)
Results filed as inconclusive are left out. The source made the active and inactive calls. The call rests on the fitted dose curve; in most records, active means well fitted curve in the direction sought with a large enough effect; inconclusive means small, poorly fitted or top-dose-only effect, or another doubt; inactive means no such curve, though single readings can be large; an effect the other way counts as inactive or inconclusive.

Columns and labels:
[1] = qHTS assay for measurement of the activity of small molecule inhibitors on Zika virus induced Caspase-3 activity in human iPSC derived neural progenitor cells (hNPCs) (AID 1224857); further: nearly all actives have a fitted effect of over 65% in size
Procedure, shortened: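 Cells were plated at 350 per well and grown 16 to 20 hours. Compound pretreatment lasted one hour, after which ZIKV (2 FFU/cell) was added for 6 hours. Percent inhibition was normalized between uninfected and infected controls.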

[2] = qHTS assay for measurement of the activity of small molecule inhibitors on Zika virus induced Caspase-3 activity in human astrocytoma cells (AID 1224859)
Procedure, shortened: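 Percent inhibition of virus-induced caspase-3/7 signal is calculated against uninfected and ZIKV-infected control cells. Cells are SNB-19, infected at 2 FFU/cell for 6 h after 1 h compound exposure.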

[3] = NS1 protein of Zika virus - qHTS assay to identify small molecule inhibitors in human HEK 293 cells (AID 1347053); further: nearly all actives have a fitted effect of over 55% in size; further: potency means the concentration at half of the fitted maximal effect
Procedure, shortened: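 Inhibition of NS1 expression was scored in HEK 293 cells given compound 1 h ahead of MR766 virus (MOI = 0.5). Following 24 h at 37 C, two anti-NS1 antibodies generated a TR-FRET signal, scaled between uninfected and infected controls.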

[4] = qHTS of pediatric cancer cell lines to identify multiple opportunities for drug repurposing: Primary screen for TC32 cells (AID 1347089); further: nearly all actives have a fitted effect of over 60% in size; further: potency means the concentration at half of the fitted maximal effect
Procedure, shortened: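 A viability screen of TC32 cells was run over 48 h, with primary MIPE doses spanning 0.78 nM–46 µM and NPC doses 0.59 nM–46 µM. ATP luminescence (CellTiter-Glo) served as the read-out.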

[5] = qHTS of pediatric cancer cell lines to identify multiple opportunities for drug repurposing: Primary screen for DAOY cells (AID 1347090); further: nearly all actives have a fitted effect of over 55% in size; further: potency means the concentration at half of the fitted maximal effect
Procedure, shortened: (§1)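 Viability measured as metabolically active cells via CellTiter-Glo luminescence following 48 hours of compound exposure, 11-point dilutions in confirmatory testing. 500-1,000 cells/well plated 5 hours before dosing; controls were DMSO and 2.3 µM bortezomib.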

[6] = qHTS of pediatric cancer cell lines to identify multiple opportunities for drug repurposing: Primary screen for SJ-GBM2 cells (AID 1347091); further: potency means the concentration at half of the fitted maximal effect
Procedure, shortened: as §1

[7] = qHTS of pediatric cancer cell lines to identify multiple opportunities for drug repurposing: Primary screen for SK-N-MC cells (AID 1347093); further: potency means the concentration at half of the fitted maximal effect
Procedure, shortened: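 Metabolically active cells were quantified by ATP-dependent luminescence (CellTiter-Glo, 15 min at room temperature) following 48 h treatment. Cells had been plated at 500-1,000 per well and settled for 5 h beforehand.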

[8] = qHTS of pediatric cancer cell lines to identify multiple opportunities for drug repurposing: Primary screen for BT-37 cells (AID 1347094); further: potency means the concentration at half of the fitted maximal effect
Procedure, shortened: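 Plated cells (500-1,000 per well, growth media) were allowed to settle for 5 hours, treated with compound dilutions for 48 hours, then lysed with CellTiter-Glo for 15 min at room temperature before luminescence reading.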

[9] = qHTS of pediatric cancer cell lines to identify multiple opportunities for drug repurposing: Primary screen for A673 cells (AID 1347092); further: nearly all actives have a fitted effect of over 45% in size; further: potency means the concentration at half of the fitted maximal effect
Procedure, shortened: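 Titration-based qHTS on A673 cells: MIPE compounds spanned 11 points (0.78 nM to 46 µM final), NPC compounds 8 points (0.59 nM to 46 µM final). Viability after 48 h was measured by ATP luminescence.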

Measured: Potency

CC1(C)O[C@@H]2C[C@H]3[C@@H]4CCC5=CC(=O)C=C[C@]5(C)[C@@]4(F)[C@@H](O)C[C@]3(C)[C@]2(C(=O)CO)O1
inactive: [1] | [2] | [3] | [4] | [5] | [6] | [7] | [8]

COC(=O)c1cc(Cl)c(NC(C)=O)cc1OC
inactive: [1] | [2] | [3] | [4] | [5] | [6] | [9] | [8]

CCOC(=O)c1cc(=O)c2c(OCC(COc3cccc4oc(C(=O)OCC)cc(=O)c34)OC(=O)[C@@H](N)CCCCN)cccc2o1
inactive: [1] | [2] | [3] | [4] | [5] | [6] | [9] | [8]

O=[N+]([O-])c1ccc(O)c2ncccc12
active: [3] 6.31 µM | [4] 13.3 µM | [5] 2.66 µM | [6] 2.66 µM | [8] 15.5 µM
inactive: [1] | [2]

Cc1cccc(C)c1NC(=O)c1ccc(N)cc1
inactive: [1] | [2] | [3] | [4] | [5] | [6] | [7] | [8]

O=C(O)Cn1c(=O)n(Cc2ccc(Br)cc2F)c(=O)c2ccc(Cl)cc21
inactive: [1] | [2] | [3] | [4] | [5] | [6] | [9] | [8]

C[C@@H](C1=C(CCN(C)C)Cc2ccccc21)c1ccccn1
inactive: [1] | [2] | [3] | [4] | [5] | [6] | [9] | [8]

CCC(CN)=C(c1ccccc1)c1ccccc1
inactive: [1] | [2] | [3] | [4] | [5] | [6] | [9] | [8]

CCOC(=O)c1ccc(O)c(O)c1
inactive: [1] | [2] | [3] | [4] | [5] | [6] | [9] | [8]

COc1ccccc1N1CCN(CC(O)COc2cc(OC)c(OC)c(OC)c2)CC1 (stereo not drawn)
inactive: [1] | [2] | [3] | [4] | [5] | [6] | [9] | [8]

CCCC(=O)OCOC(=O)C1=C(C)NC(C)=C(C(=O)OC)C1c1cccc(Cl)c1Cl (stereo not drawn)
inactive: [1] | [2] | [3] | [4] | [5] | [6] | [9] | [8]

CNC(=O)c1cnn(-c2nc(N)c3ncn([C@@H]4O[C@H](CO)[C@@H](O)[C@H]4O)c3n2)c1
inactive: [1] | [2] | [3] | [4] | [5] | [6] | [7] | [8]

Cc1c(F)cc2c(=O)c(C(=O)O)cn3c2c1CCC3C (stereo not drawn)
inactive: [1] | [2] | [3] | [4] | [5] | [6] | [7] | [8]

C[C@H](N)C(=O)N[C@@H](C)C(=O)NC1[C@H]2CN(c3nc4c(cc3F)c(=O)c(C(=O)O)cn4-c3ccc(F)cc3F)C[C@@H]12 (stereo partly drawn)
inactive: [1] | [2] | [3] | [4] | [5] | [6] | [7]

C/C(=C(/OCCOc1ccc(Cl)cc1)c1ccc(Cl)cc1Cl)n1ccnc1
inactive: [1] | [2] | [3] | [4] | [5] | [6] | [8]
active: [7] 21.1 µM

CCC1(c2cnc[nH]2)Cc2ccccc2C1
inactive: [1] | [2] | [3] | [4] | [5] | [6] | [9] | [8]

CC(=O)c1cc2ccccc2s1
inactive: [1] | [2] | [3] | [4] | [5] | [6] | [7] | [8]

Cc1cc(O)c(C)c(C)c1O
inactive: [1] | [2] | [3] | [4] | [5] | [6] | [8]

c1ccc(C(O[C@H]2CCCN(CCc3ccc4c(c3)OCO4)C2)c2ccccc2)cc1
inactive: [1] | [2] | [3] | [4] | [5] | [9]

CCCc1c2oc(C(=O)O)cc(=O)c2cc2c(=O)cc(C(=O)O)n(CC)c12
inactive: [1] | [2] | [3] | [4] | [5] | [9] | [7] | [8]

CO/N=C(/C(=O)N[C@@H]1C(=O)N2C(C(=O)[O-])=C(C[n+]3ccn4ncccc43)CS[C@H]12)c1nsc(N)n1
inactive: [1] | [2] | [3] | [4] | [5] | [7] | [8]

CCCCOCCOC(=O)c1cccnc1
inactive: [1] | [2] | [3] | [4] | [5] | [9] | [7] | [8]

CC(C)(C)c1ccc(C(=O)CCCCl)cc1
inactive: [1] | [2] | [3] | [4] | [5] | [7] | [8]

CC(CC1c2ccccc2CCc2ccccc21)CN(C)C (stereo not drawn)
inactive: [1] | [2] | [3] | [4] | [5] | [9]

CCCCC(=O)OCC(=O)[C@H]1[C@H](C)C[C@H]2[C@@H]3C[C@H](F)C4=CC(=O)C=C[C@]4(C)[C@@]3(F)[C@@H](O)C[C@@]21C
inactive: [1] | [2] | [3] | [4] | [6] | [9] | [7] | [8]

COC(=O)c1ccc(NC(C)=O)cc1OC
inactive: [1] | [2] | [3] | [4] | [5] | [9] | [7] | [8]

CN1CC[C@H](c2c(O)cc(O)c3c(=O)cc(-c4ccccc4Cl)oc23)[C@H](O)C1
active: [3] 1.58 µM | [4] 0.592 µM | [5] 0.531 µM | [9] 0.106 µM | [7] 0.266 µM | [8] 0.347 µM
inactive: [1] | [2]

CCN(CC)CC(=O)Oc1ccc(NC(C)=O)cc1
inactive: [1] | [2] | [3] | [4] | [6] | [9] | [7] | [8]

COCCc1ccc(OCC2CO2)cc1 (stereo not drawn)
inactive: [1] | [2] | [3] | [4] | [6] | [9] | [7] | [8]

Cc1[nH]cnc1-c1ccc(Cl)cc1
inactive: [1] | [2] | [3] | [4] | [5] | [9] | [7] | [8]

CCOC(=O)[C@H](CCc1ccccc1)N[C@@H](C)C(=O)N(CC(=O)O)C1Cc2ccccc2C1
inactive: [1] | [2] | [3] | [4] | [5] | [9] | [7] | [8]

Cc1cccc(N(C)C(=S)Oc2ccc3c(c2)CCC3)c1
inactive: [1] | [2] | [3] | [4] | [5] | [9] | [8]

COc1cc(OC)nc(O[C@H](C(=O)O)C(OC)(c2ccccc2)c2ccccc2)n1
inactive: [1] | [2] | [3] | [4] | [5] | [9] | [7] | [8]

COc1ccc2cc(C=O)ccc2c1
inactive: [1] | [2] | [3] | [4] | [6] | [9] | [7] | [8]

C=CCOc1cc(Cl)ccc1C(=O)NCCN(CC)CC
inactive: [1] | [2] | [3] | [4] | [5] | [9] | [7] | [8]

Oc1cccc2[nH]ccc12
inactive: [1] | [2] | [3] | [4] | [6] | [9] | [7] | [8]

COC(=O)C1=C(C)NC(COC(N)=O)=C(C(=O)OC(C)C)C1c1cccc(Cl)c1Cl (stereo not drawn)
inactive: [1] | [2] | [3] | [4] | [6] | [9]

CCOC(=O)C(=O)c1csc(NC=O)n1
inactive: [1] | [2] | [3] | [4] | [5] | [6] | [8]

COc1cc(/C=C/C(N)=O)cc(OC)c1OC
active: [8] 0.001 µM
inactive: [1] | [2] | [3] | [4] | [5] | [9] | [7]

Cc1nc2n(c(=O)c1CCN1CCC(C(=O)c3ccc(F)cc3)CC1)CCS2
inactive: [1] | [2] | [3] | [4] | [5] | [9] | [7] | [8]

COc1cc2c(cc1OC)CN(C(=O)[C@H](C)N[C@@H](CCc1ccccc1)C(=O)O)[C@H](C(=O)O)C2
inactive: [1] | [2] | [3] | [4] | [5] | [9] | [7] | [8]

COC(=O)c1cc(Cl)ccc1OC
inactive: [1] | [2] | [3] | [4] | [5] | [9] | [7] | [8]

CCc1cc2cc(OC)c(OC)cc2c(Cc2ccccc2)n1
inactive: [1] | [2] | [3] | [4] | [5] | [9] | [7] | [8]

CC(C)C(=O)Nc1cccc(C(F)(F)F)c1
inactive: [1] | [2] | [3] | [4] | [6] | [9] | [7] | [8]

Cc1cnc(NS(=O)(=O)c2ccc(N)cc2)nc1
inactive: [1] | [2] | [3] | [4] | [5] | [9] | [8]

Cn1c(=O)c2c(ncn2CC(=O)O)n(C)c1=O
inactive: [1] | [2] | [3] | [4] | [6] | [9] | [7] | [8]

CC(=O)O[C@@H]1CC2C3CCc4cc(OC(=O)c5ccccc5)ccc4C3CCC2(C)[C@H]1OC(C)=O (stereo partly drawn)
inactive: [1] | [2] | [3] | [4] | [6] | [9] | [7] | [8]

CCCc1ccc(OCC(=O)N2CCN(C(=O)COc3ccc(CCC)cc3OC)CC2)c(OC)c1
inactive: [1] | [2] | [3] | [4] | [5] | [9] | [7] | [8]

CCOC(=O)O[C@]1(C(=O)OCCl)CC[C@H]2[C@@H]3CCC4=CC(=O)C=C[C@]4(C)[C@H]3[C@@H](O)C[C@@]21C
inactive: [1] | [2] | [3] | [4] | [6] | [9] | [7] | [8]
